Our source for the Potency values is PubChem BioAssay (NCATS).

Records with an inconclusive call do not appear. Where a call stands in place of a potency, no number is given. Active and inactive are the calls of the source. The call rests on the fitted dose curve; in most records, active means well fitted cell-killing curve with a large enough effect; inconclusive means small, poorly fitted or top-dose-only effect; inactive means flat fitted curve, though single readings scatter.
Potency means the concentration at half of the fitted maximal effect.

This test in a line: Cell Viability - LYMP2-023 (AID 975). Further: nearly all actives have a fitted effect of over 55% in size. The settings on record: LYMP2-023 lymphoblastoid cell viability; series mostly up to 92.2 µM. From the text:
NIH Chemical Genomics Center [NCGC]
NIH Molecular Libraries Screening Centers Network [MLSCN]
National Institutes of Environmental Health Sciences [NIEHS]
National Toxicology Program [NTP]
We have developed a 1536-well cell-based assay for quantitative high throughput screening (qHTS) against a number of cell lines to determine in vitro cytotoxicity of small molecules. This particular assay uses a human lymphoblastoid cell line (LYMP2-023) purchased from Coriell Institute for Medical Research.
NCGC Assay Protocol Summary:
The CellTiter-Glo luminescent cell viability assay (Promega) is a homogeneous method to measure the number of viable cells in culture. The end point readout of this assay is based on quantitation of intracellular ATP, an indicator of metabolic activity, using the luciferase reaction. Luciferase catalyzes the oxidation of beetle Luciferin to oxyluciferin and light in the presence of ATP. The luminescent signal is proportional to amount of ATP present.
Using the CellTiter-Glo luminescent cell viability assay, the amount of cellular ATP was measured in the lymphoblastoid cell line with complete culture medium following compound treatment for 24 hours. The assay was performed in opaque white Kalypsys 1536-well plates. In the screen, tetraoctylammonium bromide was used as positive control. Library compounds were measured for their ability to cause acute toxicity in the cell line, as reflected by a decrease in intracellular ATP levels, in a concentration-dependent manner. […] AC50 values were determined from concentration-response data modeled with the standard Hill equation.
qHTS protocol for CellTiter Glo lymphoblastoid cellular assay
[Step] [Parameter] [Value] [Description]
1. Reagent; 5 uL; 2500 lymphoblastoid cells/well
2. Time; 5 hr; 37 C incubation
4. Controls; 23 nL; Tetraoctylammonium bromide 6.4pM to 92 uM
5. Time; 24 hr; 37 C incubation
6. Reagent; 5 uL; CellTiter Glo reagent
7. Time; 30 min; Room Temperature
8. Detection; Luminescence; Viewlux plate reader
Keywords: cell viability, cytotoxicity, lymphoblastoid cell line, luminescence, NTPHTS, NTPHTS_NCGC, NIEHS, DSSTox, MLSMR, MLSCN, NIH Roadmap, qHTS, NCGC
For `Cc1cc(O)ccc1Cl`, the Potency result was “inactive”. The same measure for `O=[N+]([O-])c1cc([N+](=O)[O-])c2ccccc2c1`: “inactive”; for `CC(C)(O)C(=O)Nc1ccc([N+](=O)[O-])c(C(F)(F)F)c1`: “inactive”; for `O=[N+]([O-])c1c(Cl)c(Cl)cc(Cl)c1Cl`: “inactive”. The same measure for `C1CCC(NC2CCCCC2)CC1`: “inactive”; for `Nc1ccc(Cl)cc1N`: “inactive”; for `COC(C)(C)CCCC(C)C/C=C/C(C)=C/C(=O)OC(C)C` (stereo unspecified): “inactive”. The same measure for `Nc1ccc([N+](=O)[O-])cc1`: “inactive”. With `CCOCCOC(C)=O`, the Potency result is “inactive”. Turning to `CN(C)NC(=O)CCC(=O)O`, the Potency result was “inactive”. The same measure for `C=CC(=O)NCNC(=O)C=C`: “inactive”. As for `COc1ccc(C(c2ccc(OC)cc2)C(Cl)(Cl)Cl)cc1`, the entry is “inactive”. On to `CCOP(=O)(NC(C)C)Oc1ccc(SC)c(C)c1` (stereo unspecified), for which the Potency entry was “inactive”.

`CCCCC(CC)COC(=O)c1ccccc1C(=O)OCC(CC)CCCC` (stereo unspecified): the Potency result was “inactive”. The same measure for `Nc1ccc(Sc2ccc(N)cc2)cc1`: “inactive”. As for `CC(=O)[O][Hg][c]1ccccc1`, the figure is 1.26 µM (active). Consider `CCCCCCCCc1ccc(O)cc1`, for which the Potency result was “inactive”.

Regarding `O=S(=O)(c1ccc(Cl)cc1)c1ccc(Cl)cc1`, the Potency entry was “inactive”. As for `CCCCOC(=O)c1ccccc1C(=O)OCc1ccccc1`, the entry is “inactive”; as for `O=[N+]([O-])c1c2ccccc2cc2ccccc12`, “inactive”; as for `O=C(O)C(Cl)Cl`, “inactive”. The same measure for `CN(C)[C@@H]1C(=O)C(C(N)=O)=C(O)[C@@]2(O)C(=O)C3=C(O)c4c(O)cccc4[C@@](C)(O)[C@H]3[C@H](O)[C@@H]12`: “inactive”; for `OCCCBr`: “inactive”; for `O=C(O)COc1ccccc1`: “inactive”.

Take `Nc1ccc(Cl)cc1`: the Potency result is “inactive”. As for `c1cc2ccc3cccc4ccc(c1)c2c34`, the entry is “inactive”.
